Results from PubChem BioAssay.
Active and inactive are the calls of the source. The rule behind the calls is not given here.

Test: inhibition of PAO1 biofilm formation – strain PAO1, LB-PBS medium, absorbance 600 nm, primary screen (AID 1176); note: test concentration not given here
Conditions: P. aeruginosa PAO1 growth/biofilm, A600, 12 h; higher = more signal

z-score, inactive:
COC(=O)[C@H](Cc1ccc(O)cc1)N[C@@H](/C=C/C1CC1)[C@H](O)Cc1ccccc1 -0.459
COc1ccc(CCNC(=O)[C@@H]2c3ccccc3C(=O)N(Cc3ccccc3OC)[C@H]2c2ccc(CO)cc2)cc1 0.264
COc1ccc(C(=O)Nc2cccc(CN3C(=O)[C@]4(O[C@H](CC(=O)N5Cc6ccccc6C[C@H]5CO)[C@@H]([Si](C)(C)c5ccc(OC)cc5)[C@@H]4C)c4ccccc43)c2)cc1 0.425
C=CCN1Cc2ccccc2[C@H]2OC(c3ccc(OCCCO)cc3)=N[C@@]2(CCS(=O)(=O)c2ccccc2)C1=O 1.2
C=CCOC(=O)[C@H]1[C@@H]2C(=O)O[C@@H](c3ccccc3)[C@@H](c3ccccc3)N2[C@@H](c2ccc(OCCOC(=O)[C@H]3C[C@H]4C(=O)N[C@@H](CC(C)C)C(=O)N4[C@H]3c3ccc(O)cc3)cc2)[C@]12C(=O)Nc1ccccc12 2.65
CC1CC/C=C\[C@H]2OC34C=CCN(Cn5nnc6ccccc65)C(=O)[C@H]3N(CCCCCCO)C(=O)[C@@H]4C2C(=O)O1 (stereo not given in full) 0.137
[N-]=[N+]=Nc1ccccc1C[C@@]1(C(=O)NCc2ccccc2)N=C(c2ccc(OCCCO)cc2)O[C@@H]1c1ccccc1N=[N+]=[N-] 0.689
Cc1ccc(S[C@]2(C(=O)NCCCN(C)C)CC(=O)N(C3Cc4ccccc4C3)[C@@H]2c2ccc(CO)cc2I)cc1 0.531
CC(C)N1C(=O)c2ccccc2[C@](C)(C(=O)NCC(F)(F)F)[C@@H]1c1ccc(CO)cc1 -0.618
CN(C)CCCC[C@@H]1NC(=O)[C@H]2C[C@@H](C(=O)O)[C@@H](c3ccc(O)cc3)N2C1=O 1.5
O=C1[C@@H]2[C@@H](CC(COc3ccccc3)=C([C@H](O)CCc3ccccc3)[C@@H]2CO)C(=O)N1Cc1ccccc1 0.258
C=C(CCCC)/C(=C/C[C@H](OC(=O)c1ccncc1)c1ccccc1OCCO)c1cc(C(=O)OC)ccc1OC 0.297
CC(C)NC(=O)[C@@]1(C)c2ccccc2C(=O)N(Cc2ccccc2)[C@H]1c1ccc(CO)cc1 0.5
COc1ccc(C#Cc2ccc3c(c2)[C@]2(C(=O)N3)[C@H](C(=O)O)[C@H]3C(=O)O[C@H](c4ccccc4)[C@H](c4ccccc4)N3[C@@H]2c2ccccc2OCCO)cc1 3.23
CCCCCCc1nc(Cc2cc(OC)c(OC)c(OC)c2)cc2c1[Si](C(C)C)(C(C)C)O[C@H]2c1ccccc1 0.374
O=C1C[C@@](C(=O)NCc2ccccc2)(c2ccc([N+](=O)[O-])cc2)[C@@H](c2ccc(CO)cc2)N1C1CCCCC1 -0.0654
O=C(NCc1ccccc1)[C@@H]1c2ccccc2C(=O)N(Cc2cc(C(F)(F)F)cc(C(F)(F)F)c2)[C@H]1c1ccc(CO)cc1 0.338
COc1ccc([Si](C)(C)[C@@H]2[C@@H](CC(=O)N(CCO)Cc3ccccc3)O[C@]3(C(=O)N(Cc4ccc(I)cc4)c4ccccc43)[C@H]2C)cc1 1.1
COCCn1c(C(=O)N(C)C)cc2c1C[C@H]1CN(C(=O)c3ccccc3)[C@@](Cc3ccc(OC)cc3)(C(=O)OC)[C@@H]21 0.784
O=C1C2C=CC(C(O)c3cccs3)N(Nc3ccc([N+](=O)[O-])cc3)C2C(=O)N1c1ccccc1 (stereo not given) 0.89
O=C1O[C@@H](c2ccccc2)[C@@H](c2ccccc2)N2[C@@H](c3ccc(OCCO)cc3)[C@]3(C(=O)Nc4ccc(C#CC5(O)CCCCCC5)cc43)[C@@H](C(=O)Nc3nc4ccccc4s3)[C@H]12 2.29
CC(C)[Si](C#CCCc1ccccc1)(O[C@H](c1ccccc1)c1cn(Cc2ccccc2)nn1)C(C)C -0.206
COCCOC(=O)N1C(=O)[C@@]2(c3cc(C#CC4(O)CCCCCC4)ccc31)[C@H](c1ccc(O)cc1)N1[C@H](c3ccccc3)[C@H](c3ccccc3)OC(=O)[C@H]1[C@@H]2C(=O)N1CCCCCCC1 1.19
CN1C(=O)C2C(C3CC3)C=C3CN(Cc4cccc(Cl)c4)[C@@H]([C@@H](O)Cc4ccccc4)C3C2C1=O (stereo not given in full) 0.601
C=CCC(OC(C)=O)[C@@H]1[C@@H](N(Cc2ccc(-c3ccccc3)cc2)C(=O)c2cccc3ccccc23)c2cc(OCCCO)ccc2N1C(=O)Cc1ccc(OC)cc1 (stereo not given in full) -0.121
O=C1NC(=O)C2C1C=CC(C(O)c1ccc([N+](=O)[O-])cc1)N2Nc1ccccn1 (stereo not given) 0.586
CCCCC(O)C1C=CC2C(=O)N(c3ccccc3)C(=O)C2N1Nc1ccccc1 (stereo not given) -0.0625
COCCOC(=O)N1C(=O)[C@@]2(c3cc(C#Cc4ccc(OC)cc4)ccc31)[C@H](c1ccc(OCCO)cc1)N1[C@H](c3ccccc3)[C@H](c3ccccc3)OC(=O)[C@H]1[C@@H]2C(=O)NC[C@H](O)c1ccccc1 5.17
O=C1O[C@H](c2ccccc2)[C@H](c2ccccc2)N2[C@H]1[C@@H](C(=O)N1CCN(c3ncccn3)CC1)[C@]1(C(=O)Nc3ccc(C#CCCO)cc31)[C@H]2c1ccc(O)cc1 0.462
O=C1C[C@@](C(=O)O)(c2ccc([N+](=O)[O-])cc2)[C@@H](c2ccc(CO)cc2)N1C1CCCCC1 -0.0123
CN(C)CCCNC(=O)[C@@]1(C)c2ccccc2C(=O)N(Cc2ccc(OC(F)(F)F)cc2)[C@H]1c1ccc(CO)cc1 0.236
COCCOC(=O)N1C(=O)[C@@]2(c3cc(C#CCCO)ccc31)[C@H](c1ccc(OCCO)cc1)N1[C@H](c3ccccc3)[C@H](c3ccccc3)OC(=O)[C@H]1[C@@H]2C(=O)N1CCCCCCC1 1.68
C#CCN1[C@@H](Cc2ccccc2)C(=O)O[C@H](Cc2ccccc2)[C@@H]1/C=C/C1CC1 -0.565
CC(C)C[C@@H]1NC(=O)[C@@H]2C[C@H](C(=O)NCCCCCCNC(=O)CS)[C@H](c3cccc(OCCO)c3)N2C1=O 0.863
CCCCCC1=C2CNC(CC(C)C)(C(=O)OC)C=C2C(C)C1=O (stereo not given) 0.383
